ATXN2 expr inh = inhibitors of ATXN2 expression | HEK-293 ATXN2-luciferase reporter, luminescence, 24 h | Potency, µM (highest dose often 57 µM), usual class: inhibitors | actives 0.72% (n = 360,000) | AID 1745845; note: nearly all actives have a fitted effect of over 55% in size
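ATXN2-luciferase reporter cells (luciferase flanked by upstream and downstream ATXN2 gene portions) were treated 24 h at 37 °C with compounds at up to 57 uM. SteadyGlo luminescence gave expression; GF-AFC fluorescence gave viability.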
ATXN viability = viability counter-screen for ATXN expression inhibitors; S2 cells (HEK-293 line with an ATXN2-luciferase reporter) viability, CellTiter-Fluor protease fluorescence, 24 h; Potency, µM (titrated, usually from 56.7 µM), most hits filed as cytotoxic; actives 0.49% (n = 400,000); AID 651635; note: nearly all actives have a fitted effect of over 40% in size
A549 tox = A549 cytotoxicity, counter-screen for Nrf2 inhibitors; A549 ARE-Fluc cells, CellTiter-Fluor viability, 18-24 h; Potency, µM (top dose mostly 46 µM), hits mostly inhibitors; AID 504648; actives 0.16% (n = 390,000)
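A549 ARE_Fluc cells in 5% FBS OPTI-MEM were exposed to compounds in concentration-response for 18-24 h at 37 deg C. Viability was read by CellTiter-Fluor fluorescence (Ex 405/Em 525) after 30 min, before the luciferase read.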
HepG2 viability = kills HepG2 cells in TGF-b inhibitor counter-screen. HepG2 CAGA-GFP viability, ATP luminescence, 18 h. Potency, µM (doses to about 46.1 µM), most hits filed as cytotoxic. actives 0.76% (n = 410,000). AID 588856
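CellTiter-Glo luminescence gave cytotoxicity after 18 hours at 37 degrees C. The cells were HepG2 CAGA-GFP in 1% FBS DMEM, stimulated with 500 pg/mL TGF-beta after compound addition. %Activity was normalised to no-cell wells (complete cell-killing) and DMSO (no toxicity), and curves were fitted and classified.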
Nrf2 block = Nrf2 pathway inhibition | AID 504444 | A549 ARE-Fluc reporter, luciferase luminescence, 18-24 h | Potency, µM (top dose mostly 46 µM), usual class: inhibitors | actives 2.1% (n = 360,000); note: nearly all actives have a fitted effect of over 60% in size
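A549 ARE_Fluc cells, 5000/well, 5% FBS OPTI-MEM; compounds in dose-response, 18-24 h at 37 °C/5% CO2; CellTiter-Fluor viability read (Ex 405/Em 525), then BugLite luciferase luminescence = Nrf2 activity.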
TGFb SMAD3 inh = TGF-b pathway inhibition | actives 1.2% (n = 410,000) | HepG2 CAGA-GFP TGF-b/SMAD3 reporter, GFP fluorescence, 18 h; TGF-beta stimulated, 500 pg/mL final | Potency, µM (doses to about 46.1 µM), most hits filed as inhibitors; note: nearly all actives have a fitted effect of over 65% in size
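Inhibition was scored as loss of TGF-beta-induced (500 pg/mL final, 18 hours, 37 degrees C) GFP in HEPG2 cells carrying a CAGA-GFP reporter, in DMEM with 1% FBS. Well GFP was summed per cell; Activity was normalised to unstimulated and stimulated DMSO wells, then concentration-response fitting.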
A number is an active result; 0 = inactive; ? = inconclusive; - = not tested or not shown. This is a sample that favours compounds with a hit; in the whole collection about 3.8% have one here. Calls come from the whole dose curve; as a rule, active = well fitted curve in the direction sought with a large enough effect; inconclusive = small, poorly fitted or top-dose-only effect, or another doubt; inactive = no such curve, though single readings can be large; an effect the other way counts as inactive or inconclusive.

SMILES | ATXN2 expr inh | ATXN viability | A549 tox | HepG2 viability | Nrf2 block | TGFb SMAD3 inh
CC1=C(CC[C@@H](C)CO)OC2CC3C4CCC5CC(O)CCC5(C)C4CC(=O)C3(C)C12 (some centres undefined) | 25µM | ? | 0 | 0 | ? | 0
COc1ccccc1OCC(O)CNCc1ccc2c(c1)OCO2 (centres undefined) | 0 | ? | 0 | 0 | 0 | 0
Cc1[nH]c2ccccc2c1C(=O)CN(C)c1ccccc1 | - | - | - | 0 | - | ?
CCN(CC)CCCCNc1ncc2cc(-c3cc(OC)cc(OC)c3)c(NC(=O)NC(C)(C)C)nc2n1 | ? | 8.91µM | ? | 14.1µM | ? | ?
FC(F)(F)c1nnc(-c2ccccc2)nc1Sc1ccc(Cl)cc1 | 28.2µM | - | 0 | 0 | ? | 0
Nc1ccc(-c2ccc(C(=O)O)s2)cn1 | - | 0 | 0 | 0 | 0 | 0
CCN1C(C(=O)c2ccccc2)=C(OC(=O)c2ccc(Cl)cc2)c2ccccc2S1(=O)=O | - | - | ? | 0 | 20.6µM | 11.2µM
Oc1c(C(Nc2cccc(C(F)(F)F)c2)c2ccncc2)ccc2cccnc12 (centres undefined) | ? | - | 0 | 0 | 0 | 0
Cc1cccc(N2C(=O)N(CC(=O)C(C)(C)C)c3ccccc3S2(=O)=O)c1C | 0 | 0 | 0 | 0 | - | 0
Cc1ccc(NC(=O)COc2ccc(/C=C3/SC(=Nc4ccccc4)N(Cc4cccnc4)C3=O)cc2)cc1 | 14.1µM | ? | 0 | 0 | 0 | 0
COc1ccccc1C(=O)Oc1cc(N)n(S(=O)(=O)c2ccc(C)cc2)n1 | 0 | 0 | 0 | 0 | ? | 0
CC(=O)c1cc2c(s1)-c1cc(F)ccc1OC2 | ? | - | 0 | 0 | 0 | 7.08µM
COc1cc(NC(=O)CCl)ccc(=O)c1 | - | ? | - | 0.71µM | - | ?
COCCCn1c(-c2ccc(S(=O)(=O)N3CCOCC3)cc2)csc1=Nc1ccccc1 | 31.6µM | ? | 0 | 0 | 16.4µM | 0
N#CC1(Cc2ccc(Cl)cc2)c2ccccc2C=CN1C(=O)c1ccccc1 (centres undefined) | 0 | 0 | 0 | 0 | 0 | 0
Cc1ccc(-n2sc3cc(F)ccc3c2=O)c(C)c1 | ? | 22µM | - | 11µM | - | ?
COC(=O)c1cnn(-c2nc(OC)cc(OC)n2)c1C | 0 | 0 | 0 | 0 | 0 | 0
CCNC(=O)C1CCCN(C(=O)c2ccc(OC)c(OC)c2)CC1 (centres undefined) | 0 | 0 | - | 0 | - | 0
CC(=O)Nc1c(C)nn(-c2ccccc2)c1N1CCC(C(=O)Nc2ccccc2F)CC1 | - | - | 0 | 0 | - | 0
Cc1ccc(C)c(N2C(=O)c3cc(N4CCOCC4)c([N+](=O)[O-])cc3C2=O)c1 | 0 | ? | 0 | 0 | 0 | 0
CCCCN(CCCNC(=O)CN1N=C(c2ccc(C)cc2)CCC1=O)c1ccccc1 | - | - | 0 | 0 | - | 12.6µM
Cc1c(C(=O)NCCc2ccccn2)cnn1-c1nccc(-c2cccs2)n1 | - | 0 | - | - | - | -
COc1ccc(NC(=O)N2CCC(C(=O)c3ccc(F)cc3)CC2)cc1 | 0 | 0 | 0 | 0 | 0 | 0
